Coupling enz: qHTS Assay for Inhibitors of Fructose-1,6-bisphosphate Aldolase from Giardia Lamblia: Coupling assay counterscreen. coupling enzyme system counterscreen, AmpLite Red fluorescence. activity change, negative = inhibition, % at 58.2 µM, hits read low. 290,000 tested, 0.67% active. AID 2472, 2010; in the data active = activity change below about -30%
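Counterscreen lacking aldolase: glyceraldehyde-3-phosphate coupling-enzyme reagent preincubated 10 min at RT with compound (at 57.5 uM final), then substrate/coupling system with AmpLite Red added; fluorescence read at 525/598 nm after 20 min RT.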
PLK1 PBD inh: qHTS for Inhibitors of PLK1-PDB (polo-like kinase 1 - polo-box domain): Primary Screen. Serine/threonine-protein kinase PLK1 (Homo sapiens), P53350. Plk1 PBD binding of FITC phosphopeptide, fluorescence polarization. Potency, µM, usual class: inhibitors. 360,000 tested, 2.8% active. AID 720504, 2013; note: series mostly up to about 57 µM; nearly all actives have a fitted effect of over 65% in size
USP2a block: qHTS Assay for Inhibitors of Ubiquitin-specific Protease USP2a Using CHOP2 as the Reporter; USP2 core, Ub-CHOP2 coupled fluorogenic reporter, 485/531; 330,000 tested, 0.01% active; Potency, µM (top dose mostly 38.3 µM), most hits filed as inhibitors
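Deubiquitinase activity read as fluorescence (485/531 nm) after Ub-CHOP2 cleavage activates the enterokinase reporter on its substrate; USP2 core 10nM, Ub-CHOP2 and substrate 25nM each, 30min compound preincubation then 60min RT; data normalized to NEM, curves fitted.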
VDR inh: Inhibitors of the vitamin D receptor (VDR): qHTS | Potency, µM, hits mostly inhibitors | VDR-SRC2-3 peptide fluorescence polarization, 2 h | 400,000 tested, 0.93% active | Vitamin D3 receptor (Homo sapiens), P11473
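Compounds are added to VDR with labelled SRC2-3 coactivator peptide and held 2 h at room temperature. Inhibition of the VDR–peptide interaction is then read as a change in fluorescence polarization.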
USP1-UAF1 inh: Inhibitors of USP1/UAF1: Primary Screen; Ubiquitin carboxyl-terminal hydrolase 1 (Homo sapiens), O94782; Potency, µM (highest dose often 57.1 µM), actives largely listed as inhibitors; recombinant USP1/UAF1, Ub-Rhodamine cleavage fluorescence; 390,000 tested, 0.23% active; note: nearly all actives have a fitted effect of over 60% in size
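High-throughput fluorogenic screen: 1nM USP1/UAF1 complex, Ub-Rho substrate 150nM final, 50mM HEPES pH 7.8 with 0.5mM EDTA, 0.1 mg/ml BSA, 1mM TCEP and 0.01% Tween-20.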
GALK inhibitor: qHTS Assay for Inhibitors of Human Galactokinase (GALK); P51570; Purified GALK, Kinase-Glo residual ATP luminescence; AID 1868, 2009; Potency, µM (series often up to 57.5 µM), hits mostly inhibitors; 270,000 tested, 0.007% active
Target sequence (P51570 whole entry, looked up): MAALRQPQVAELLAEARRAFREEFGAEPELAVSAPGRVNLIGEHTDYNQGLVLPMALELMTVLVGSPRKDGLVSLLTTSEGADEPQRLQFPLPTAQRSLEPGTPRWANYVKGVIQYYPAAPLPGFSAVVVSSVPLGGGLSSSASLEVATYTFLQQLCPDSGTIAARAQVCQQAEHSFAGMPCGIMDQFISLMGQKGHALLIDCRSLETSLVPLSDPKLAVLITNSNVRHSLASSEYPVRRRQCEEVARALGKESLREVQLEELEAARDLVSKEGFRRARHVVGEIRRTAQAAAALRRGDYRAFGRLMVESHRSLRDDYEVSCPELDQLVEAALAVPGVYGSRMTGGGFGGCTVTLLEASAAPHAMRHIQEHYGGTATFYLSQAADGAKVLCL
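Galactose (100 uM) and ATP (35 uM) were turned over by 5 nM GALK for 1 h at RT. Kinase-Glo Plus then converted the remaining ATP into a luminescent signal.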
Numbers stand for hits; . = inactive; ? = inconclusive; / = no result shown; ! = not active in a repeat. This is a sample that favours compounds with a hit; in the whole collection about 3.2% have one here. Unless noted, calls come from the whole dose curve; as a rule, active = well fitted curve in the direction sought with a large enough effect; inconclusive = small, poorly fitted or top-dose-only effect, or another doubt; inactive = no such curve, though single readings can be large; an effect the other way counts as inactive or inconclusive.

SMILES	Coupling enz	PLK1 PBD inh	USP2a block	VDR inh	USP1-UAF1 inh	GALK inhibitor
COc1ccccc1CNC(=O)C(=O)c1cn(CC(=O)N2CCCC2)c2ccccc12	/	.	.	.	.	.
Cc1cc(N2CCCCCC2)nc2ccc(F)cc12	/	.	/	.	.	/
C=CCn1c(SCc2cc(=O)n3cc(C)ccc3n2)nnc1-c1ccc(F)cc1	.	.	.	.	.	.
c1nc(NC2CC2)c2cc(-c3ccoc3)ccc2n1	.	/	/	39.8µM	/	/
Cc1ccccc1-n1sc2cc(F)ccc2c1=O	.	1.2µM	.	?	.	.
COc1ccc(Br)c(OC)c1C(=O)NC(=O)Nc1nc(C)cc(C)n1	-31.0	.	.	.	.	.
Oc1ccc(Br)cc1-c1cc(-c2ccccc2Cl)[nH]n1	.	23.8µM	.	?	.	.
CCOC(=O)C(C)CC(C)C(=O)N1CCOCCOCCN(C(=O)C(C)CC(C)C(=O)OCC)CCOCC1 (centres undefined)	.	.	.	.	.	.
Cc1ccc(C(C)C)cc1S(=O)(=O)NCc1cccnc1	.	.	.	.	.	.
Cc1cc(NC(=O)CSc2ncnc3sc4c(c23)CCC(C)C4)no1 (centres undefined)	.	/	.	/	/	.
CC(=O)Nc1ccc(SCC(=O)c2cc(C)n(-c3ccccc3F)c2C)cc1	.	18.9µM	.	.	.	.
O=C(CCl)c1ccc2[nH]c(=O)oc2c1	.	7.5µM	.	.	.	/
Cc1noc(C)c1C(=O)OCC(=O)Nc1ccc(C(N)=O)cc1	.	.	.	.	.	.
CCOC(=O)c1ccccc1NC(=O)Cn1cnc2c(cnn2-c2ccc(F)cc2)c1=O	.	.	.	.	.	.
COC(=O)CCCC1=CC2=CC(=O)C(C)(OC(=O)c3cccs3)C(=O)C2=CN1CCCCO (centres undefined)	-40.9!	.	.	.	?	.
Cc1ccc(CN2CCC(n3nccc3NC(=O)CCOc3ccccc3)CC2)o1	.	.	.	.	.	.
O=C(CCC(=O)OCc1ccc(C(=O)Oc2ccc(Cl)cc2)cc1)Nc1ccccc1	.	.	.	.	.	.
CC(OCCN(C)C)C(=O)C12CC3CC(CC(C3)C1)C2 (centres undefined)	.	.	.	.	.	.
CCOC(=O)c1cnc2c(OC)cccc2c1N1CCN(c2ccc(OC)cc2)CC1	.	23.8µM	.	.	.	.
CCOc1ccc(NC(=O)CN2CCc3cc4c(cc3C2)OCCCO4)cc1OCC	/	30µM	.	.	.	.
Cn1nnc2cc(NC(=O)NCc3ccc4c(c3)OCO4)ccc21	.	.	.	.	.	.
CC(C)NC(=O)C1CCN(C2CCN(C(=O)Cc3ccc4c(c3)OCO4)CC2)CC1	.	.	.	.	.	.
O=C(CCC1N=C2c3ccccc3N=C(SCC(=O)Nc3ccc(F)cc3)N2C1=O)NCc1ccco1 (centres undefined)	/	/	/	.	.	/
CC(C)NC(=O)c1ccccc1-c1nc(-c2ccccc2Cl)no1	.	.	.	.	.	.
CC(C)Cc1ccc(C(C)C(=O)Nc2ccccc2O)cc1 (centres undefined)	.	.	.	.	.	.
SMILES	Coupling enz	PLK1 PBD inh	USP2a block	VDR inh	USP1-UAF1 inh	GALK inhibitor
Cc1no[n+]([O-])c1COc1ccc(/C=C(\C#N)C(N)=O)cc1	.	21.2µM	.	?	.	.
O=C(O)Cn1c2c(c3ccccc31)CSc1ccc(Cl)cc1-2	.	13µM	.	?	.	.
O=C(NCCc1ccc(F)cc1)Nc1ccc2c(c1)OCO2	.	8.4µM	.	.	.	.
O=C1OC(c2ccccc2)/C(=C(/O)c2ccccc2)C1=O (centres undefined)	.	.	.	.	.	.
NS(=O)(=O)c1ccc(N=Nc2c(O)ccc3ccccc23)cc1	.	.	.	.	.	.
CCOc1ccc(-c2nn[nH]n2)cc1OCC	.	.	.	.	.	.
COc1ccccc1C(=O)Nc1cccc(NC(=O)c2ccccc2C)c1	.	21µM	.	.	.	.
COCCNCc1ccccc1	.	29.9µM	.	?	.	.
O=C(O)CCC(=O)Nc1ccccc1Oc1ccccc1	.	27µM	.	79µM	.	.
COCc1ccc(C(=O)N2CCCC(C(=O)c3ccc(Cl)cc3C)C2)o1 (centres undefined)	/	18.9µM	.	?	.	.
Cc1ccc(N2C(S)=C(C#N)C(=O)NC23CCCCC3)cc1	.	.	.	32µM	.	.
Cc1ccc(S(=O)(=O)N(C)C)cc1[N+](=O)[O-]	.	.	.	.	.	.
O=C(On1c(-c2ccccc2)nc2ccccc2c1=O)c1ccco1	.	17µM	/	.	.	.
Cc1ccccc1N1CCN(C(=O)c2cc(-c3ccccc3)nc3c2cnn3C(C)C)CC1	/	.	/	/	.	/
O=c1c2ccccc2sn1-c1ccccc1	.	1.1µM	.	4µM	.	.
COc1ccc(NC(=S)NCCN2CCC(C)CC2)cc1Cl	-47.1	10.6µM	.	?	.	.
COc1ccc(-c2nc(C#N)c(N3CCc4ccccc4C3)o2)cc1OC	/	.	.	.	.	.
Cn1nc([N+](=O)[O-])nc1Sc1cccc2cccnc12	.	17µM	.	.	.	.
CC(=O)Nc1nc(-c2ccc(-c3ccccc3)cc2)cs1	/	.	/	/	.	/
Cc1ccc(NC(=S)c2ccncc2)c(C)c1	.	.	.	35µM	.	.
O=C(N/N=C/c1ccco1)C1COc2ccccc2O1 (centres undefined)	.	.	.	.	.	.
CCOC(=O)COc1c(-c2ccc(OC)cc2)oc2ccccc2c1=O	.	.	.	.	.	.
CNC(=S)N(Cc1ccc(OC)cc1)Cc1cc2ccc(C)cc2[nH]c1=O	.	24µM	.	.	.	.

Screening data deposited in PubChem BioAssay by National Center for Advancing Translational Sciences (NCATS).
